Source: PubChem BioAssay (Tox21)
Results filed as inconclusive are left out. The source made the active and inactive calls. Unless noted, calls follow the shape of the dose curve; as a rule, active = well fitted curve in the direction sought with a large enough effect in the repeat runs; inconclusive = weak or mixed curves; inactive = no such curve, though single readings can be large; an effect the other way counts as inactive or inconclusive.

Assays:
[1] = qHTS assay for small molecule agonists of the p53 signaling pathway (AID 651631; calls by dose curve; also: nearly all actives have a fitted effect of over 15% in size)
In short: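 We treat p53RE-bla HCT-116 cells with compounds for 16 h at 37 °C, add LiveBLAzer B/G FRET substrate for 2 h at room temperature, and measure fluorescence intensity.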

[2] = qHTS assay for small molecules that induce genotoxicity in human embryonic kidney cells expressing luciferase-tagged ATAD5 (AID 651632); also: nearly all actives have a fitted effect of over 15% in size
In short: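 HEK293T cells carrying luciferase-tagged ATAD5 were given compound or DMSO vehicle and incubated 16 hr at 37C, 5% CO2. Luciferase activity was read after 30 min at room temperature with Amplite; a rise signals genotoxic stress.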

[3] = qHTS assay for small molecule agonists of the p53 signaling pathway - cell viability (AID 651633; calls by dose curve;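 also: p53RE-bla HCT reporter cells with a stable beta-lactamase p53 reporter; series mostly up to about 83 µM; nearly all actives have a fitted effect of over 30% in size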)
In short: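 Viability counter-read: CellTiter-Glo luminescence (30 min, room temperature) in the same p53RE-bla plates. These plates had been exposed to compounds for 16 h at 37 C.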

[4] = qHTS assay for small molecules that induce genotoxicity in human embryonic kidney cells expressing luciferase-tagged ATAD5 - cell viability (AID 651634; calls by dose curve; also: nearly all actives have a fitted effect of over 25% in size)
In short: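 HEK293T cells carrying luciferase-tagged ATAD5, 2,000 cells/well, exposed to compound for 15.5 hr at 37C. Viability read as live-cell protease activity by CellTiter-Fluor fluorescence after 30 min at 37C.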

[5] = qHTS assay for small molecule disruptors of the mitochondrial membrane potential - cell viability (AID 720634; calls by dose curve;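 also: human HepG2 liver cancer cells; series mostly up to about 83 µM; nearly all actives have a fitted effect of over 20% in size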)
In short: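 HepG2 cells, 2,000 per well, attached overnight, then treated 1 hr at 37 C, 5% CO2. Viability read as ATP by CellTiter-Glo luminescence after 30 min at room temperature. Read in the same wells as the m-MPI membrane-potential dye assay.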

[6] = qHTS assay to test for compound auto fluorescence at 590 nm (red) in HepG2 cells (AID 720674)
In short: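 Red autofluorescence (Ex/Em 540/590 nm, Rose Bengal sodium equivalents) was measured in HepG2 cells, 2,000 per well in MEM plus 10% FBS, plated overnight at 37 C. Readings were taken 1 hr after adding 23 nL compound or DMSO, at 37 C and 5% CO2.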

[7] = qHTS assay to test for compound auto fluorescence at 460 nm (blue) in HEK293 cells (AID 720678)
In short: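 Auto fluorescence in the blue band was quantified as triamterene equivalency. HEK293 cells were seeded at 2,000/well, dosed after a 4-5 hr attachment, and kept overnight at 37C before the 405/460 nm reading.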

[8] = qHTS assay to test for compound auto fluorescence at 590 nm (red) in HEK293 cells (AID 720679)
In short: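 Autofluorescence equivalency to Rose Bengal sodium, 540/590nm, in HEK293 cells exposed overnight to 23 nL compound per well.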

[9] = qHTS assay to test for compound auto fluorescence at 535 nm (green) in HEK293 cells (AID 720680)
[10] = qHTS assay to test for compound auto fluorescence at 460 nm (blue) in HEK293 cell free culture (AID 720681)
In short: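 Blue fluorescence (Ex 405/Em 460 nm, triamterene-equivalent) was read immediately after pin transfer of compound or DMSO into medium (DMEM, 10% FBS) without cells.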

[11] = qHTS assay to test for compound auto fluorescence at 535 nm (green) in HEK293 cell free culture (AID 720682)
In short: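 Green-channel intensity (Ex/Em 485/535 nm) was recorded from compound-treated wells containing only DMEM with 10% FBS. Fluorescein provided the equivalency standard.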

[12] = qHTS assay to test for compound auto fluorescence at 590 nm (red) in HEK293 cell free culture (AID 720683)
In short: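 Red-channel autofluorescence of compounds in culture medium (DMEM, 10% FBS), no cells, measured at 540/590 nm. Rose Bengal sodium is the reference fluorophore for equivalence.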

[13] = qHTS assay to test for compound auto fluorescence at 590 nm (red) in HepG2 cell free culture (AID 720684)
In short: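 Steps: dispense MEM/10% FBS medium, no cells; pin compound or DMSO vehicle; read red channel, Ex/Em 540/590 nm. Output given as Rose Bengal sodium equivalents.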

[14] = qHTS assay to test for compound auto fluorescence at 460 nm (blue) in HepG2 cell free culture (AID 720685)
In short: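 Compound (23 nL) or DMSO pinned into cell-free MEM with 10% FBS; blue fluorescence read at 405/460 nm excitation/emission, expressed as auto-fluorescence equivalency to triamterene.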

[15] = qHTS assay to test for compound auto fluorescence at 460 nm (blue) in HepG2 cells (AID 720687)
In short: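 Blue-channel autofluorescence (Ex/Em 405/460 nm, triamterene-equivalent) was measured after 1 hr compound exposure at 37 C, 5% CO2. Cells were HepG2, plated overnight at 37 C in MEM plus 10% FBS.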

[16] = qHTS assay to test for compound auto fluorescence at 535 nm (green) in HepG2 cells (AID 720675)
[17] = qHTS assay to test for compound auto fluorescence at 535 nm (green) in HepG2 cell free culture (AID 720686)
[18] = qHTS assay for small molecule disruptors of the mitochondrial membrane potential (AID 720635); also: potency is read from the fitted curve at half-maximal effect
In short: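 Mitochondrial membrane potential tracked with Mito-MPS dye, red aggregates (ex 540/em 590 nm) against green monomers (ex 490/em 535 nm). Compound treatment 1 hr at 37C, dye 30 min in HepG2.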

[19] = molecular target: Glucocorticoid receptor (Homo sapiens) (UniProt P04150); assay: qHTS assay to identify small molecule agonists of the glucocorticoid receptor (GR) signaling pathway (AID 720691; active = well fitted activation curve with a large enough effect in the signal ratio in the repeat runs, not every such curve was filed as active; the % refers to the signal ratio)
Chain of Glucocorticoid receptor (Homo sapiens) (P04150 whole entry, looked up): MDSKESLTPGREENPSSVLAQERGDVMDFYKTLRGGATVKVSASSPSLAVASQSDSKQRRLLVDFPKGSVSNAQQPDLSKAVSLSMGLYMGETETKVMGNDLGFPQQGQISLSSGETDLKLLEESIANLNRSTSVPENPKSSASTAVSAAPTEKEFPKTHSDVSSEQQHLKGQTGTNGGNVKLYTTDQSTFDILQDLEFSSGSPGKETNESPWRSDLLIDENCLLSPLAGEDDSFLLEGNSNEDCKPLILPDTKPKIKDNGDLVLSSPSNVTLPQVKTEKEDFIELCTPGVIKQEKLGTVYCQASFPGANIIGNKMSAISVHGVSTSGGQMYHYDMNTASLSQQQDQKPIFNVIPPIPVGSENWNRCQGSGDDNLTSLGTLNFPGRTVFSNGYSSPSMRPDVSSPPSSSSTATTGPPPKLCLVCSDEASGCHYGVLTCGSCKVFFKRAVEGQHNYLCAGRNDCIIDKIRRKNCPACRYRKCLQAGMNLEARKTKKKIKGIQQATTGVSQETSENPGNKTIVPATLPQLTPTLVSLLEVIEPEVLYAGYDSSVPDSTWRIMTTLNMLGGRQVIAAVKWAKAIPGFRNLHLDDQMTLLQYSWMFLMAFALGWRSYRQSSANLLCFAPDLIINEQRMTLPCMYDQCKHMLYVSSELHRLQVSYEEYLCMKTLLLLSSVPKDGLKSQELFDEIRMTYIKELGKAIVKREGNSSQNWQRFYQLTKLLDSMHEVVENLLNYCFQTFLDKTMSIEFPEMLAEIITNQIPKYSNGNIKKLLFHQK
In short: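 GR-bla HeLa cells carrying a GRE-driven beta-lactamase reporter, exposed to compounds for 18 h at 37 C. Reporter activation read as fluorescence after 2 h with LiveBLAzer B/G FRET substrate at room temperature.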

[20] = molecular target: Glucocorticoid receptor (Homo sapiens) (UniProt P04150); assay: qHTS assay to identify small molecule antagonists of the glucocorticoid receptor (GR) signaling pathway (AID 720692; active = well fitted inhibition curve with a large enough effect in the signal ratio in the repeat runs, not every such curve was filed as active; the % refers to the signal ratio)
In short: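 GR-bla HeLa cells carrying a GRE-driven beta-lactamase reporter received compound after 4 h plating, then dexamethasone (5 nM final). After 18 h at 37C, the FRET substrate was loaded for 2 h at room temperature and fluorescence read.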
% is scaled to controls: 0 for no effect and ±100 for the full control effect.

C=CC(C)=CCC=C(C)C
inactive: Potency [1] | Potency [2] | Potency [3] | Potency [4] | Potency [5] | outcome [6] | Potency [7] | outcome [8] | outcome [9] | Potency [10] | outcome [11] | outcome [12] | outcome [13] | Potency [14]

O=C(O)c1cccnc1C(=O)O
inactive: Potency [1] | Potency [2] | Potency [3] | Potency [4] | Potency [5] | outcome [6] | Potency [7] | outcome [8] | outcome [9] | outcome [11] | outcome [12] | outcome [13] | Potency [14] | Potency [15]

CC(=N\O)/C(C)=N/O
inactive: Potency [1] | Potency [2] | Potency [3] | Potency [4] | outcome [6] | outcome [16] | Potency [7] | outcome [8] | outcome [9] | Potency [10] | outcome [11] | outcome [12] | Potency [14] | outcome [17]

CC(=O)CC(c1ccc([N+](=O)[O-])cc1)c1c(O)c2ccccc2oc1=O (stereo not given)
inactive: Potency [1] | Potency [2] | Potency [3] | Potency [4] | Potency [5] | fluorescence, relative to Rose Bengal [6] -0.182% [at 18.6 µM] | fluorescence, % of triamterene [7] -0.0105% [at 18.6 µM] | fluorescence, % of fluorescent control [8] 0.088% [at 18.6 µM] | fluorescence, % of fluorescein [9] 0.0049% [at 18.6 µM] | fluorescence, % of fluorescent control [10] -0.0081% [at 18.6 µM] | activity change [11] 0.0438% [at 18.6 µM] | fluorescence, % of fluorescent control [12] -0.0043% [at 18.6 µM] | fluorescence, % of Rose Bengal [13] 0.571% [at 18.6 µM] | fluorescence, % of fluorescent control [14] -0.0473% [at 18.6 µM] | fluorescence, % of fluorescein control [17] 0.0092% [at 18.6 µM] | fluorescence, % of fluorescent control [15] -0.107% [at 18.6 µM]

Cc1ccccc1N1C(=O)c2cc(S(N)(=O)=O)c(Cl)cc2NC1C (stereo not given)
inactive: Potency [1] | Potency [2] | Potency [3] | Potency [4] | Potency [18] | outcome [6] | outcome [16] | Potency [7] | outcome [8] | outcome [9] | Potency [10] | outcome [11] | outcome [12] | outcome [13] | Potency [14] | outcome [17] | Potency [15] | Potency [19] | Potency [20]

CCCCC/C(=C\c1ccccc1)CO
inactive: Potency [1] | Potency [2] | Potency [3] | Potency [4] | outcome [6] | outcome [16] | Potency [7] | outcome [8] | outcome [9] | outcome [11] | outcome [13] | Potency [14] | Potency [15]
active: Potency [18] 30.3 µM

Nc1nccs1
inactive: Potency [1] | Potency [2] | Potency [3] | Potency [4] | outcome [6] | outcome [16] | Potency [7] | outcome [8] | Potency [10] | outcome [11] | outcome [12] | outcome [13] | Potency [14] | outcome [17] | Potency [15] | Potency [19] | Potency [20]

CCC(C)=O
inactive: Potency [1] | Potency [2] | Potency [3] | Potency [4] | outcome [6] | outcome [16] | Potency [7] | outcome [8] | outcome [9] | Potency [10] | outcome [11] | outcome [12] | outcome [13] | Potency [14] | Potency [15] | Potency [19]

Cc1cc(O)c2c(O)c3c(O)cccc3cc2c1
inactive: Potency [1] | Potency [2] | Potency [3] | Potency [4] | outcome [6] | outcome [16] | Potency [7] | outcome [9] | Potency [10] | outcome [11] | outcome [12] | outcome [13] | Potency [14] | outcome [17] | Potency [15] | Potency [19]
active: Potency [18] 18.8 µM

CCOC(=N)CC(=O)OCC
inactive: Potency [1] | Potency [2] | Potency [3] | Potency [4] | Potency [5] | outcome [6] | Potency [7] | outcome [8] | outcome [9] | Potency [10] | outcome [11] | outcome [12] | outcome [13] | Potency [14]
